Counter-ions that a name gives are not always drawn.
How the values were obtained:
Settings in all cases: 20 µM
[1] = tested on: Salmonella enterica typhimurium; assay: growth AUC normalised to DMSO control (fraction of control); higher = less growth inhibition, active = hit call of the paper
Method in brief: (§1)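 After two anaerobic passages, pathogens were added at a starting OD578 of 0.01 to pre-reduced mGAM plates holding compound at 20 μM with 1% DMSO; hemin and NAD were supplemented for Haemophilus parainfluenzae. Sealed with breathable membranes, plates were read at OD578 hourly for 24 h, in three biological replicates. The trapezoidal rule, applied up to the exponential-to-stationary transition, gave the growth-curve AUC, which was normalised to DMSO controls on the same plate.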

Shigella flexneri = assay: as above
Method in brief: as §1

Vibrio cholerae = assay: as above
Method in brief: as §1

[2] = tested on: Yersinia pseudotuberculosis; assay: as above
Method in brief: as §1

P. vulgatus RND KO = assay: growth AUC normalised to DMSO control (median) (fraction of control); higher = less growth inhibition, active = hit call of the paper
Method in brief: (§2)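 For normalised area under the curve, growth curves were truncated at entry into stationary phase, integrated by the trapezoidal rule and divided against vehicle wells on the same plate. The curves came from strains passaged twice overnight without oxygen and then grown in mGAM in 96-well plates at a starting OD578 of 0.01. Each well held an approved-drug library compound at 20 μM with 1% DMSO, and OD578 was read hourly for 24 h in an anaerobic incubator. Values are medians of three biological replicates.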

P. vulgatus WT = assay: as above
Method in brief: as §2

[3] = tested on: S. enterica typhimurium WT; assay: as above
Method in brief: as §2

[4] = tested on: S. enterica typhimurium tolC KO; assay: as above
Method in brief: as §2

Measured: growth AUC normalised to DMSO control
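For growth AUC normalised to DMSO control (median) in this document: active when median AUC fell below 0.1.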

CC[C@H](C)[C@H](N)C1=N[C@H](C(=O)N[C@@H](CC(C)C)C(=O)N[C@H](CCC(=O)O)C(=O)N[C@H](C(=O)N[C@H]2CCCCNC(=O)[C@H](CC(N)=O)NC(=O)[C@@H](CC(=O)O)NC(=O)[C@H](Cc3cnc[nH]3)NC(=O)[C@@H](Cc3ccccc3)NC(=O)[C@H]([C@@H](C)CC)NC(=O)[C@@H](CCCN)NC2=O)[C@@H](C)CC)CS1 [Bacitracin]
inactive: [1] 0.996 | Shigella flexneri 0.98 | Vibrio cholerae 1.15 | [2] 0.976 | P. vulgatus RND KO 0.137 | P. vulgatus WT 0.104 | [3] 1.01 | [4] 1.01

Cc1cc2cc3c(C)cc(=O)oc3c(C)c2o1 [Trioxsalen]
inactive: [1] 0.994 | Shigella flexneri 1.03 | Vibrio cholerae 0.996 | [2] 0.995 | P. vulgatus RND KO 1.03 | P. vulgatus WT 1.02 | [3] 0.996 | [4] 0.955

CC(C)NCC(O)c1ccc2ccccc2c1 (stereo not given) [Pronethalol hydrochloride]
inactive: [1] 0.991 | Shigella flexneri 1 | Vibrio cholerae 0.999 | [2] 0.982 | P. vulgatus RND KO 1 | P. vulgatus WT 1.01 | [3] 0.994 | [4] 0.989

CN1CCC(=C2c3ccccc3CCc3sccc32)CC1 [Pizotifen malate]
inactive: [1] 0.992 | Shigella flexneri 0.976 | [2] 0.998 | P. vulgatus RND KO 0.965 | P. vulgatus WT 0.973 | [3] 0.994 | [4] 0.963
active: Vibrio cholerae 0.873

Nc1ccn([C@H]2CC[C@@H](CO)O2)c(=O)n1 [Zalcitabine]
inactive: [1] 1.02 | Shigella flexneri 1.02 | Vibrio cholerae 1.06 | [2] 1.04 | P. vulgatus RND KO 1.04 | P. vulgatus WT 1.06 | [3] 1 | [4] 1.01

Reference: the supplement of paper PMC12350171
